Results from PubChem BioAssay (Tox21).
A number with no mark means an inactive call. Results filed as inconclusive are left out. A call without a number means that no potency is given here. The source made the active and inactive calls. Calls follow the shape of the dose curve; as a rule, active = well fitted curve in the direction sought with a large enough effect in the repeat runs; inconclusive = weak or mixed curves; inactive = no such curve, though single readings can be large; an effect the other way counts as inactive or inconclusive.

Columns and labels:
[1] = Human pregnane X receptor (PXR) small molecule agonists, qHTS cell viability counter screen (AID 1346977); also: nearly all actives have a fitted effect of over 50% in size
Outline: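 Cytotoxicity counter screen run in the same wells as the PXR luciferase assay, using PXR-Luc HepG2 cells in charcoal-stripped serum medium. Viability: CellTiter-Fluor fluorescence after 24hr compound treatment.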

[2] = Caspase-3/7 induction in HepG2 cells by small molecules, qHTS assay (AID 1346978); also: nearly all actives have a fitted effect of over 15% in size
Outline: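 Wild-type HepG2 cells (2,000/well) were settled 5 h at 37 C, 5% CO2, then exposed to compounds in DMSO for 17 h. Caspase-3/7 activity was read by luminescence 30 min after adding Caspase-Glo 3/7 reagent at room temperature.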

[3] = Caspase-3/7 induction in CHO-K1 cells by small molecules, qHTS assay (AID 1346980); also: nearly all actives have a fitted effect of over 15% in size
Outline: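 Wild-type cells were seeded at 1,500 per well and settled 5 hr at 37 C, 5% CO2, then exposed to DMSO-dissolved compounds for 17 hr. Caspase-Glo 3/7 reagent was added, and luminescence was read after 30min at room temperature.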

[4] = Caspase-3/7 induction in CHO-K1 cells by small molecules, qHTS cell viability counter screen (AID 1346979); also: nearly all actives have a fitted effect of over 35% in size
Outline: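 Cytotoxicity counter screen run in parallel with the caspase-3/7 assay: CHO-K1 cells, 16hr compound treatment at 37C, then CellTiter-Fluor for 1hr before fluorescence reading.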

[5] = Caspase-3/7 induction in HepG2 cells by small molecules, qHTS cell viability counter screen (AID 1346981); also: series mostly up to about 92 µM; nearly all actives have a fitted effect of over 30% in size
Outline: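 Wild-type HepG2 cells (2,000/well) were allowed to settle for 5 hr at 37 C, 5% CO2, then dosed with compounds in DMSO by pin transfer. After 16 hr at 37 C, CellTiter-Fluor was added and fluorescence read 1 hr later.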

[6] = target: Cytochrome P450 2D6 (Homo sapiens) (UniProt P10635); experiment: Cytochrome P450 Family 2 Subfamily D Member 6 (CYP2D6) small molecule antagonists: luciferase reporter qHTS assay (AID 1671196); also: nearly all actives have a fitted effect of over 50% in size; also: potency is read from the fitted curve at half-maximal effect; as to activity change, negative = inhibition: series mostly up to about 120 µM
Cytochrome P450 2D6 (Homo sapiens), sequence (P10635 whole entry, looked up): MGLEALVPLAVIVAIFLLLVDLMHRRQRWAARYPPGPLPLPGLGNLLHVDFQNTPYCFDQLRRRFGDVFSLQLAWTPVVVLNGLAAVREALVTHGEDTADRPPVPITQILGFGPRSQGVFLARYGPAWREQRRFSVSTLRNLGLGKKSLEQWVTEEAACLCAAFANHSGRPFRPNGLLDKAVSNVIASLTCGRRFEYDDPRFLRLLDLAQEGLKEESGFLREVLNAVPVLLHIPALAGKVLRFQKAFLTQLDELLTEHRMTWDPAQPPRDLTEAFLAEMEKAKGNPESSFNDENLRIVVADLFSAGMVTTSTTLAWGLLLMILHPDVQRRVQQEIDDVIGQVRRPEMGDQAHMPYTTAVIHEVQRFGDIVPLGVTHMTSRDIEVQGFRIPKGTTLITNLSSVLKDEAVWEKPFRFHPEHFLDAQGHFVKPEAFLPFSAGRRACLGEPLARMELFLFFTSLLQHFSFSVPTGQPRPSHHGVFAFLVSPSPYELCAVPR
Outline: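 CYP2D6 enzyme–substrate mix was held with compound for 10 min at room temperature, then NADPH regeneration solution was added and the reaction ran 1 h at room temperature. Luciferin product was detected by luminescence after 20 min with detection reagent.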

[7] = target: Nuclear receptor subfamily 1 group I member 2 (Homo sapiens) (UniProt O75469); experiment: Human pregnane X receptor (PXR) small molecule agonists, qHTS assay (AID 1346982); also: nearly all actives have a fitted effect of over 35% in size
Nuclear receptor subfamily 1 group I member 2 (Homo sapiens), sequence (O75469 whole entry, looked up): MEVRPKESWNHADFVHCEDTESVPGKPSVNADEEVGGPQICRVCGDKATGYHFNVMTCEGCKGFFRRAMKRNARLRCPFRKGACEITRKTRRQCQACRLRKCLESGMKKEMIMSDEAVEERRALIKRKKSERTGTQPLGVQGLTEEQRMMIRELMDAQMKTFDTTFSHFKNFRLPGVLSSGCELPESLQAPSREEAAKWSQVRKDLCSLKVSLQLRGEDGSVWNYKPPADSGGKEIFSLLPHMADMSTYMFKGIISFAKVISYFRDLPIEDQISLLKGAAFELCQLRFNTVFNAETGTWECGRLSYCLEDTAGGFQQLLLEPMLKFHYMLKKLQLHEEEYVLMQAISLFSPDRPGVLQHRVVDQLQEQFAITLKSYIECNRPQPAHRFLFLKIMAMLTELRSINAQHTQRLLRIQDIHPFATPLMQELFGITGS
Outline: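 PXR-Luc HepG2 cells (CYP3A4 promoter-driven luciferase) were seeded in medium with 5% charcoal-stripped FBS, left 5 hr at 37 C, then exposed to compounds in DMSO for 24 hr. Luminescence was read after ONE-Glo addition.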

[8] = target: Nuclear receptor subfamily 1 group I member 2 (Rattus norvegicus) (UniProt Q9R1A7); experiment: Rat pregnane X receptor (rPXR) activation by small molecules, qHTS assay (AID 1346983); conditions: rPXR luciferase reporter cells, One-Glo luminescence, 24 h; max activation: active compounds read high; also: nearly all actives have a fitted effect of over 20% in size
Nuclear receptor subfamily 1 group I member 2 (Rattus norvegicus), sequence (Q9R1A7 whole entry, looked up): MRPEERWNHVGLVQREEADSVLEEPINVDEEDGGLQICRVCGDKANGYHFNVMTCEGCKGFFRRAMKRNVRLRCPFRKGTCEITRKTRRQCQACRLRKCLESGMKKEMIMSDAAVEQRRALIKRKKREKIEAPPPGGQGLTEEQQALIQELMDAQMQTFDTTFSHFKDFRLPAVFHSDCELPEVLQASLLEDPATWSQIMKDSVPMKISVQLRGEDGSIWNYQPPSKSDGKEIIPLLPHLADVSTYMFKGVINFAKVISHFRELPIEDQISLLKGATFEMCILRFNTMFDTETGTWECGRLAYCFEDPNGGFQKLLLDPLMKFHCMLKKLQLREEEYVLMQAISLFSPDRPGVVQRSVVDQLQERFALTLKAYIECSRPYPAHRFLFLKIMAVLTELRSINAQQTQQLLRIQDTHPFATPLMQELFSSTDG
Outline: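 Cell-based rPXR luciferase reporter assay, 2,000 cells per well, rested 5hr at 37 C before compound addition in DMSO, then 24 hr at 37 C. One-Glo reagent was added and luminescence read after 30 min at room temperature.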

[9] = target: Nuclear receptor subfamily 1 group I member 2 (Homo sapiens) (UniProt O75469); experiment: CYP3A4 induction through human pregnane X receptor (PXR) by small molecules, qHTS assay (AID 1346984); also: nearly all actives have a fitted effect of over 40% in size
Outline: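 DPX-2 cells (HepG2 co-transfected with PXR and CYP3A4 promoter-luciferase) treated with compounds 24 h at 37C; luciferin-IPA CYP3A4 substrate 3uM final added for 3 h, then One-Glo; luminescence read. qHTS format.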

**Q.** What does the source list for `CCc1cc2cc(OC)c(OC)cc2c(Cc2ccccc2)n1`?
**A.** Potency [1]: inactive; Potency [2]: inactive; outcome [3]: inactive

**Q.** What does the source list for `O=C1CCN(c2ccccc2)N1`?
**A.** Potency [1]: inactive; Potency [2]: inactive; Potency [4]: inactive; Potency [5]: inactive; Potency [6]: 35.7 µM (active)

**Q.** Which activity change, negative = cytotoxicity [1] does the source give for `C[C@@H]1CN(c2c(F)c(F)c3c(=O)c(C(=O)O)cn(C4CC4)c3c2F)C[C@H](C)N1` here?
**A.** Its activity change, negative = cytotoxicity is 6.01% [at 19 µM].

**Q.** What about the caspase activation [2] of the same molecule?
**A.** The caspase activation was -1.23% [at 19 µM].

**Q.** What about the caspase-3/7 activation [3] of the same molecule?
**A.** Its caspase-3/7 activation is 0.203% [at 19 µM].

**Q.** And the activity change, negative = cytotoxicity [5]?
**A.** Its activity change, negative = cytotoxicity is 0.129% [at 19 µM].

**Q.** And the activation [7]?
**A.** Its activation is -4.26% [at 19 µM].

**Q.** What about the max activation [8] of the same molecule?
**A.** The max activation was -2.98%.

**Q.** And the Potency [9]?
**A.** The Potency was “inactive”.

**Q.** What about the activity change, negative = inhibition [6] of the same molecule?
**A.** The activity change, negative = inhibition was -28.8% [at 23.6 µM].

**Q.** With `CC(C)NCC(O)COc1ccc(CCOCC2CC2)cc1` (stereo not given) as the molecule, how does the Potency [1] read?
**A.** The Potency was “inactive”.

**Q.** And the Potency [2]?
**A.** The Potency was “inactive”.

**Q.** And the outcome [3]?
**A.** Its outcome is “inactive”.

**Q.** What about the Potency [5] of the same molecule?
**A.** The Potency was “inactive”.
